Most compounds without a hit are left out; they make up all but 3.5% or so of the library.
Pf apPOL inh: Pf-apPOL DNA polymerase inhibition; Recombinant Pf-apPOL, molecular beacon fluorescence, 1.5 h; inhibition, % at 10 µM; 210,000 compounds, 0.25% hits; AID 1794808
mHTT CaM bind: mHTT-calmodulin interaction abrogation. P42858. AlphaScreen His-mHTT/GST-CaM binding, luminescence. inhibition, % at 15 µM. 190,000 compounds, 3.6% hits. AID 1671202;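 further: 0% = both proteins with DMSO and 100% = one protein alone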
Target sequence (P42858 whole entry, looked up, stated change not applied): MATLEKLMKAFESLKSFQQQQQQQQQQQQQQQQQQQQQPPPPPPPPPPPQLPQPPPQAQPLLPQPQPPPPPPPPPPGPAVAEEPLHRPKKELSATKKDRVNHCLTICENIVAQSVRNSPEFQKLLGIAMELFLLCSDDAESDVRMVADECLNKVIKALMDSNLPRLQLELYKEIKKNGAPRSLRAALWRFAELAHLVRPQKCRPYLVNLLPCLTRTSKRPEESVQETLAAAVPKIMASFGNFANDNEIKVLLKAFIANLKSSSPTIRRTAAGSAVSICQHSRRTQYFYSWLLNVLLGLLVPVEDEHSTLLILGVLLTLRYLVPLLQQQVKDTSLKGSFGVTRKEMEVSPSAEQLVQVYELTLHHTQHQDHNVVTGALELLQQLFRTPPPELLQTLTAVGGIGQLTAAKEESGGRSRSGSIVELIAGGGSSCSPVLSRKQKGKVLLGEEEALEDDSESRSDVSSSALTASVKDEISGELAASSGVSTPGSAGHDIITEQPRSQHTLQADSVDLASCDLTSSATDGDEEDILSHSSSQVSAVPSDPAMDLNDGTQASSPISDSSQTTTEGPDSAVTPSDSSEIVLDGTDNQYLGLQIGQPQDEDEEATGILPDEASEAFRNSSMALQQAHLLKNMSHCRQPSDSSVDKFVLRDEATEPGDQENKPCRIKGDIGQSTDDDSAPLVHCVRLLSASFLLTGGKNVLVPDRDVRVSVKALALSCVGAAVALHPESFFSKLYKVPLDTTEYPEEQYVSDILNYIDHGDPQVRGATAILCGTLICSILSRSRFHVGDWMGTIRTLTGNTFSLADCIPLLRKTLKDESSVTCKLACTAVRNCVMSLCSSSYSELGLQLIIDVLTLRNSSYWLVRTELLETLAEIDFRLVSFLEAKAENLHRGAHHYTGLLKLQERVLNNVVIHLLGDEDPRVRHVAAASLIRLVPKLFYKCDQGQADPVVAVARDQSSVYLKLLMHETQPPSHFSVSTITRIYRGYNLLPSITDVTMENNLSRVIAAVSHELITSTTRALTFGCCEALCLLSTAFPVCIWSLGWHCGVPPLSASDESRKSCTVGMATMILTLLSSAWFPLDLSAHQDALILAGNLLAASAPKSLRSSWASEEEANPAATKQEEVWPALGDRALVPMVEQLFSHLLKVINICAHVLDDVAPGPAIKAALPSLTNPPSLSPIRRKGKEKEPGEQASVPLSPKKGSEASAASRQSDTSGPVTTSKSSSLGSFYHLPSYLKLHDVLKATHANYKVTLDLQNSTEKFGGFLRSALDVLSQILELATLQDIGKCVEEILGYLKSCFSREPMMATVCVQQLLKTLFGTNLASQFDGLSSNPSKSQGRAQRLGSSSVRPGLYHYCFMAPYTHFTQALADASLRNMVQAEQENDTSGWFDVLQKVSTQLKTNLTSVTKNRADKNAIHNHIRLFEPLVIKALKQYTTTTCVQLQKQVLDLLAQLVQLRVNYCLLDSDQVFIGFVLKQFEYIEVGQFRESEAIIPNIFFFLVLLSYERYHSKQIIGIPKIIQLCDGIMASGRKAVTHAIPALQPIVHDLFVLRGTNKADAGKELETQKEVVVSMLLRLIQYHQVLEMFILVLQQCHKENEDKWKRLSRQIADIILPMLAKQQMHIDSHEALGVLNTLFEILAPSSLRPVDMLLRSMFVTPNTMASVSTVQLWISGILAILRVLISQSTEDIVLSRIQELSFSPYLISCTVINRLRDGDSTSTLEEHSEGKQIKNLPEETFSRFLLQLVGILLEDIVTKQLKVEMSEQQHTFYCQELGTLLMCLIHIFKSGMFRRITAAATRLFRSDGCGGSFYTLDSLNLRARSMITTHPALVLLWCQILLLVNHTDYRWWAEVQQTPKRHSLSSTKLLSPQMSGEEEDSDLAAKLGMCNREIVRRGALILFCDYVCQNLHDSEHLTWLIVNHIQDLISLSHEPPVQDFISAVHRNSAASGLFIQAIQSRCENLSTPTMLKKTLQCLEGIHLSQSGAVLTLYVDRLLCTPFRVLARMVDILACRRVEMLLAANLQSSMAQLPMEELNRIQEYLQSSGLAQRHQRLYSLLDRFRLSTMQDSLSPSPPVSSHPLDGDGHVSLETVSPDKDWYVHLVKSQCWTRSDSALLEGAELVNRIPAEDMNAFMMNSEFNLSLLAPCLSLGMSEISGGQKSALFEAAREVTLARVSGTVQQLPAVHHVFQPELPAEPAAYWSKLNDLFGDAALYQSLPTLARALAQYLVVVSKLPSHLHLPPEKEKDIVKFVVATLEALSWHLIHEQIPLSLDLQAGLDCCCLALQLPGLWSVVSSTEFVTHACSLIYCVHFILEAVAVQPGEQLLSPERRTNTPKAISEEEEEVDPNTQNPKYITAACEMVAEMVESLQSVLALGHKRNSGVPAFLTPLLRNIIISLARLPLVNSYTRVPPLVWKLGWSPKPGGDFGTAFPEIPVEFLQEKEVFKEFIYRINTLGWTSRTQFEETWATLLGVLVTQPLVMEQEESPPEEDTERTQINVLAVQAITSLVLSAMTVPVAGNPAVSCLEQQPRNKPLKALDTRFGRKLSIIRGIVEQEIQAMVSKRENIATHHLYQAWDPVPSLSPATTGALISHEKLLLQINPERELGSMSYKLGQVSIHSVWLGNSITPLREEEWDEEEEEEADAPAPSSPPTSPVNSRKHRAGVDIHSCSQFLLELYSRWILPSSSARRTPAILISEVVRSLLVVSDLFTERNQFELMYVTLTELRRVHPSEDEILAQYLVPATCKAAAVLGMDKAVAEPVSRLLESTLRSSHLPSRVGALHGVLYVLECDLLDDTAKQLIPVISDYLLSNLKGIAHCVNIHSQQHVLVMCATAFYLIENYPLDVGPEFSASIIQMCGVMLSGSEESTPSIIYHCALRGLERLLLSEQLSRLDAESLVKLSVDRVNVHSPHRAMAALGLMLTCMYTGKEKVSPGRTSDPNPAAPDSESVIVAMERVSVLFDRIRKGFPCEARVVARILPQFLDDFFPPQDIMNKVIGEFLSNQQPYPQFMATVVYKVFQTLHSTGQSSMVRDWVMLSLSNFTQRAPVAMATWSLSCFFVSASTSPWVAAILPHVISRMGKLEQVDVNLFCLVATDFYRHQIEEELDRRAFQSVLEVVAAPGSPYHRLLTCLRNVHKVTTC
* marks the source's active call; other numbers are inactive results; / = no result given; ! = not active in a repeat. No stated cut-off is given here; in the data, active means inhibition above about 50%; inactive means the rest.

SMILES | Pf apPOL inh | mHTT CaM bind
O=C(Cc1ccc(Cl)cc1)Nc1ncc([N+](=O)[O-])s1 | -6 | 98*
O=[N+]([O-])c1cc(F)c(N2CCCCCC2)cc1N1CCCC1 | -6 | 72*
COc1ccc(/C=C2\C(=O)N(c3ccccc3)N=C2c2ccccc2)cc1OC | -6 | 47
Cc1nc2c(C(=O)NCCN(C)C)c[nH]n2c(=O)c1Cc1ccccc1F | 3 | 18
COc1ccc(OC)c(/C=C2\C=C(c3cc(OC)ccc3OC)OC2=O)c1 | -8 | 12
COc1ccccc1CN1CCc2nc(Nc3ccc(F)cc3F)ncc2C1 | -3 | 22
COc1ccc(NC(=O)C2CC(c3ccc(OC)cc3)=NO2)cc1 (stereo unspecified) | -1 | -8
Cc1ccc(C(=O)c2nc3c(n2O)CCCCC3)cc1 | -2 | 25
O=C(Nc1c2c(nn1-c1ccc([N+](=O)[O-])cc1)CSC2)c1ccc(Cl)c([N+](=O)[O-])c1 | -5 | 56*
Cc1ccc2nc(-c3cc(N=Cc4ccc([N+](=O)[O-])cc4)ccc3O)[nH]c2c1 | 1 | 55*
CC(C)(C)N=C1Nc2ccccc2NC12CCCN(C(=O)Cc1ccccc1F)C2 (stereo unspecified) | -2 | 65*
CC(C)CN1CCC(=O)N([C@H](COc2ccccc2)Cc2ccccc2)CC1 | -6 | 19
CCC(C)NC(=O)C1COC2(CCCCC2)N1C(=O)c1ccc(C(F)(F)F)cc1 (stereo unspecified) | 4 | -1
CN(C(=O)Cc1c(C(=O)O)[nH]c2ccc(Cl)cc12)c1ccc(Br)cc1 | 1 | 10
N#CC1=C(N)OC2=C(C(=O)CC(c3ccccc3)C2)C1c1cccc(F)c1 (stereo unspecified) | -7 | 10
CCOc1cccc2c1OC(c1ccc(OC)cc1)N1N=C(c3ccc(C)o3)CC21 (stereo unspecified) | -14 | 81*
COc1ccc(C2Nc3c(OC)ccc(Cl)c3C3C=CCC32)cc1[N+](=O)[O-] (stereo unspecified) | 0 | 62*
CCCn1c(N2CCC(C(=O)N3CCCCC3)CC2)nc2ccccc21 | -7 | -1
O=C(CSC1=NC(=O)C(c2ccccc2)C(=O)N1)Nc1nncs1 (stereo unspecified) | 3 | -5
CCC(=O)Nc1nc(C)c(-c2csc(Nc3ccccn3)n2)s1 | 0 | 41
Cn1ccnc1SCC(=O)N1c2ccccc2Sc2ccc(C(F)(F)F)cc21 | -1 | 53*
O=C(O)CSc1cccc2cccnc12 | -1 | 11
CC1=NOC(=O)/C1=C/c1ccc(OCc2ccc(F)cc2)c(Cl)c1 | -4 | -6
CCCCCN(CCCCC)c1nc2c(c(=O)[nH]c(=O)n2C)n1C | / | 6
Cc1ccc(-c2c3c(nc4sc(C(N)=O)c(N)c24)CCCC3)o1 | -5 | 36
SMILES | Pf apPOL inh | mHTT CaM bind
COc1ccc(C(=O)Nc2nccn(-c3ccc(C)c(C)c3)c2=O)cc1 | 0 | 9
Cc1ccc(-n2nc3c(c2NC(=O)c2ccc(Br)o2)CSC3)cc1 | -6 | 47
CCOc1ccc(C2(c3ccc(O)cc3)CCCCC2)cc1 | -2 | 86*
COc1ccc(C(=O)C(C)OC(=O)CCc2c[nH]c3ccccc23)cc1 (stereo unspecified) | -7 | 90*
COc1cc(OC)c2c(C)cc(=O)oc2c1C(CCN1CCCC(C)C1)c1ccc(N(C)C)cc1 (stereo unspecified) | -8 | 79*
Fc1ccccc1-c1nc(-c2ccc3c(c2)ncn3CCN2CCCC2)no1 | -5 | 10
CCC(=O)N(C)CC(=O)N1N=C(c2cccs2)CC1c1ccc(C)cc1 (stereo unspecified) | -2 | 14
CCCC(CCC)C(=O)Oc1cc(C)[nH]c(=O)c1[N+](=O)[O-] | -10 | 87*
O=C(Nc1ccccc1[N+](=O)[O-])c1cc(S(=O)(=O)NC2CCCCC2)c(Cl)cc1Cl | -4 | 58*
CC1CCCCN1S(=O)(=O)c1ccc2[nH]c(=O)cc(C(=O)NCc3ccccc3Cl)c2c1 (stereo unspecified) | 36 | 63*
CC(=O)N(CCC1(Cc2ccccc2)CCOC(C)(C)C1)Cc1ccccc1 (stereo unspecified) | -1 | 56*
O=C1c2ccccc2-c2onc3ccc(Nc4ccccc4)c1c23 | 1 | 43
CC(C)CNC(=O)C1=CSCCO1 | 1 | -1
CCc1onc(C)c1C1CCCN1Cc1ccc(N(CC)CC)cc1 (stereo unspecified) | 0 | 67*
O=C(NCCSc1c[nH]c2ccccc12)c1ccc(Cl)cc1 | -3 | 8
Cc1cc(C)c2ccc(C=O)nc2c1O | -11 | 69*
CCOc1ccccc1NS(=O)(=O)c1ccc2[nH]c3c(c2c1)CCCCC3 | -1 | 26
O=C1Nc2ccc(Br)cc2/C1=C/c1ccc(Cl)cc1Cl | -6 | 52*
CC(C)NC(=O)c1ccc2ncc3c(=O)n(-c4ccc(Cl)cc4)[nH]c3c2c1 | 2 | 51*
CC(=O)c1ccc(S(=O)(=O)N2CCc3nc[nH]c3C2)cc1 | 2 | 4
CCOc1cccc(/C=C/c2ccc3cccc(O)c3n2)c1OC | 1 | 48
Brc1ccc2c(c1)[C@@H]1C=CC[C@@H]1[C@H](c1ccncc1)N2 | / | -4
COc1cc(C2Oc3ccc(Cl)cc3C3CC(c4ccco4)=NN32)cc(OC)c1OC (stereo unspecified) | -20 | 63*
CC(C)(C)n1nc2c(c1NC(=O)/C=C/c1ccccc1)CSC2 | 3 | 98*
COc1cc(C=C2SC(=S)N(c3ccc(O)c(C(=O)O)c3)C2=O)cc(OC)c1OC | -28 | 66*
SMILES | Pf apPOL inh | mHTT CaM bind
COc1cc2c(cc1OC)C(SC)=NC(C)(C)C2 | 95*! | -1
O=[N+]([O-])c1cccc(S(=O)(=O)/C=C/c2ccccc2)c1 | 1 | 7
O=C(Oc1ccc2c(c1)OC(=Cc1ccccc1)C2=O)c1ccco1 | -4 | 4
COc1cc(N=Cc2nc(-c3ccccc3F)oc2O)c(C(=O)O)cc1OC | 2 | 0
CCS(=O)(=O)c1ccc(C(=O)Nc2nnc(Cc3ccc(Cl)s3)o2)cc1 | 0 | 1
O=C(NCc1cc(F)cc(F)c1)c1cc2c(s1)CCN(C(=O)c1ccccc1)C2 | -7 | 1
COc1ccc(C2C(=C(O)c3ccccc3)C(=O)C(=O)N2c2ccccn2)cc1OC (stereo unspecified) | -2 | -4
CCCCC(=O)NC(c1ccc(OC)cc1)c1cc(Cl)c2cccnc2c1O (stereo unspecified) | 10 | 26
O=C(CNC(=O)c1ccc(=O)[nH]c1)Nc1nc(-c2ccco2)cs1 | 10 | 8
COC(=O)C1=C(N)Oc2c(oc(CO)cc2=O)C1c1ccc(Cl)cc1Cl (stereo unspecified) | -2 | 25
COc1ccccc1NS(=O)(=O)c1ccc(Cl)c(C(=O)Nc2ccc(Cl)cc2)c1 | 20 | 15
CCCC(C(=O)O)N1C(=O)C(=Cc2cccc(OC)c2OC)SC1=S (stereo unspecified) | -28 | 22
O=C(Nc1ccccn1)c1cc(I)ccc1Cl | -2 | -3
Cc1ccc(NC(=O)C2CCc3sc(C(=O)N4CCOCC4)cc3C2)c(F)c1 (stereo unspecified) | -2 | -1
CC1CC=C2C(C#N)=C(N)C(C#N)(C#N)C(c3cccc(Cl)c3)C2C1 (stereo unspecified) | 0 | 70*
CCCN1CCc2nc(Nc3ccccc3OC)ncc2C1 | 96* | 1
O=C(c1nn2c(c1Cl)NC(c1cccs1)CC2C(F)(F)F)N1CCCC1 (stereo unspecified) | -6 | 12

Screening results (PubChem BioAssay)
